Assay results from PubChem BioAssay AID777 (Sanford-Burnham Center for Chemical Genomics, 2007).
In all, about 96,000 compounds went through this assay and about 19,000 (20%) were called active. A selection follows. A number with no mark means an inactive call.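 Rule for the calls: active = blocking of liver enzyme CYP2C9 beyond about 50% at 5 µM (limit read from the data); inactive = the rest.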

Target: Cytochrome P450 2C9 (Homo sapiens) (UniProt P11712)
Test: blockers of cytochrome P450 2C9 activity – biochemical, luminescence, ADME assay, primary screen (AID 777)
Conditions: CYP2C9 Supersomes, luciferin-H conversion, at 5 µM, active compounds read high

Cytochrome P450 2C9 (Homo sapiens), sequence (P11712 whole entry, looked up): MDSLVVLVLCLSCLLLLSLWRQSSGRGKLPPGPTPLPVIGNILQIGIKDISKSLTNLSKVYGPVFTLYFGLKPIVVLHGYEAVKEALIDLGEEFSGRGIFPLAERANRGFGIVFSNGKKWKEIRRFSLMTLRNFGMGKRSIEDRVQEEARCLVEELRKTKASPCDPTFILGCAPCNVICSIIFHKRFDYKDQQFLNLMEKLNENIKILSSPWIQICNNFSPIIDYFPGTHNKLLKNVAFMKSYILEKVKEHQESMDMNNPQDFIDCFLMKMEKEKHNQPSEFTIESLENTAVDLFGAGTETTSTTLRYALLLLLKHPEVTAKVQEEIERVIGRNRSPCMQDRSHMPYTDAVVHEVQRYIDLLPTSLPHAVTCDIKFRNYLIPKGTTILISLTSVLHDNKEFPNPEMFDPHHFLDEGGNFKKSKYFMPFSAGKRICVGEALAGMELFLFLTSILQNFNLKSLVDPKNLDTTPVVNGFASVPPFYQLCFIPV

Structure (SMILES)	inhibition
CCCS(=O)(=O)Nc1c(C(=O)O)[nH]c2ccccc12	33.7%
COc1ccc(C(=O)CSc2n[nH]c(N)n2)cc1	2.8%
Cc1ccc(C(=O)NNC(=O)OC(C)(C)C)c(Cl)c1	1.9%
CCOc1ccc(NC(=O)CC2NCCNC2=O)cc1 (stereo not drawn)	-7%
Cn1cnc([N+](=O)[O-])c1Sc1ccccc1	8.6%
COc1ccc(C(=O)Nc2ccccc2C(=O)N/N=C/c2ccccc2OC)cc1	-11.9%
O=C(CN1CCOCC1)Nc1c(-c2ccccc2)c2cc(Br)ccc2[nH]c1=O	-15.8%
CCc1cc2c(=O)c(-c3ccon3)c(N)oc2cc1OC	0.5%
O=C(c1cccs1)N(C(=O)c1cccs1)c1ccccn1	21.5%
CCOc1cccc(NC(=O)C2CCCN(S(=O)(=O)c3ccc(OC)cc3)C2)c1 (stereo not drawn)	21.3%
Cc1nn(Cc2ccc(Cl)c(Cl)c2)c(C)c1NC(=O)c1cc(C2CC2)on1	96.7% (active)
CC1CCc2c(sc3c2C2=NS(=O)(=O)CCN2C=N3)C1 (stereo not drawn)	6.8%
COc1ccc(-c2cc(C)nc3nc(N)nn23)cc1	-29.3%
Cc1nc([N+](=O)[O-])nn1C12CC3CC(CC(Br)(C3)C1)C2	18.8%
Cn1c(C(=O)NCCCN2CCN(c3cccc(Cl)c3)CC2)cc2c(=O)n(C)c3ccccc3c21	22.8%
Cc1nn(C)cc1C(=O)NNC(=S)Nc1ccc(Cl)cc1	18.7%
COC(=O)c1c(-c2cccs2)csc1NC(=O)CSc1ncnc2sc(C)c(C)c12	76.2% (active)
C=CCOc1ccc(C2/C(=C(\O)c3c(C)[nH]c(C(=O)OC)c3C)C(=O)C(=O)N2CCN(C)C)cc1 (stereo not drawn)	-6.1%
CCCCn1c(SCC(=O)NCCc2ccc(OC)c(OC)c2)nc2c1c(=O)n(C)c(=O)n2C	-17.3%
CCOC(=O)c1c(NC(=O)c2ccc(Br)o2)sc2c1CCCC2	10.2%
COc1ccc(CCNc2ncnc3nc[nH]c23)cc1OC	8.9%
CCOC(=O)c1cc2sccc2n1Cc1ccc(C#N)cc1	96.7% (active)
Cc1ccc(S(=O)(=O)N(c2cccc(C)c2)C2CCS(=O)(=O)C2)cc1 (stereo not drawn)	7.2%
Cc1ccsc1C(=O)OCC(=O)c1cc(C)n(CC2CCCO2)c1C (stereo not drawn)	-70.9%
Cc1sc2c(c1C)c(=O)n(-c1ccccc1)c1nncn21	-2.8%
Nc1ccc(SCCN2C(=O)c3ccccc3C2=O)cc1	71.9% (active)
Cc1cccn2c(=O)c(/C=C(\C#N)S(=O)(=O)c3ccc(Cl)cc3)c(N3CCC(C(N)=O)CC3)nc12	96.9% (active)
Cc1ccc(S(=O)(=O)Nc2ccc3ncccc3c2)cc1	84.1% (active)
